In PubChem BioAssay AID652115 (Broad Institute, 2013) one finds inhibition data, which are given here for 10 compounds.

Screen size: about 330,000 compounds; about 3,800 (1.2%) were called active. Shown is part of a subset that was picked to be rich in actives. Values without a mark were called inactive. Cut-off read from the data, not from the text of the source: active = inhibition above about 15%; inconclusive = no clear call, values can overlap the other calls; inactive = below that.

The target in this experiment is NAD-dependent protein deacylase sirtuin-5, mitochondrial (Homo sapiens) (UniProt Q9NXA8). The experiment can be described thus: SIRT5 desuccinylase inhibitors, primary screen, biochemical, fluorescence imaging, single point, set 5 (AID 652115). The note with it: Purified SirT5, succinyl-peptide AMC, trypsin-coupled fluorescence; at 15 µM; stronger effect = higher value.
Chain of NAD-dependent protein deacylase sirtuin-5, mitochondrial (Homo sapiens) (Q9NXA8 whole entry, looked up): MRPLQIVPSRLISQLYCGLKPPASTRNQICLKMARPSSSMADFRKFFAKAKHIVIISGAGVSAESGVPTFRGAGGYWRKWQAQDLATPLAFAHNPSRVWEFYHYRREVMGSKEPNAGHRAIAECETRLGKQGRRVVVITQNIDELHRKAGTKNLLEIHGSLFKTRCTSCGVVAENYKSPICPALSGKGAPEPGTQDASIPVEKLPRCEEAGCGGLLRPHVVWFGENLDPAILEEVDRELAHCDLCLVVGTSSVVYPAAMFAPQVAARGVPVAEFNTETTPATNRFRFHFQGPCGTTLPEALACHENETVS
Consider `COC(=O)C1=C(c2ccc(OCc3ccccc3)cc2)C[C@@H]2CC[C@H]1N2C(=O)NCc1cccc(F)c1`, for which the inhibition (commonly the change of the read-out against control, counted positive when it falls) is -8.66%.
With `S=C(NCCc1ccccc1)N1Cc2cc(N3CCOCC3)ccc2-n2nncc2C1` the figure was 0.564%; with `CC(=O)Nc1ccc(C(=O)C(Cc2ccccc2)N(C)C)cc1` (stereo not given), 18.6% (active); with `COc1ccc(CN2C(=O)NC(=O)/C(=C\c3ccc(OC)c(OC)c3OC)C2=O)cc1`, -0.842%.
With `COC(=O)[C@H]1[C@H](CO)[C@H]2Cn3c(cccc3=O)[C@H]2N1CC1CC1` the figure was 0.308%.
As to `CC(Cc1ccccc1)NC=O` (stereo not given), the inhibition is -0.859%.
For the compound `COc1cccc(N2C(=O)NC(=O)/C(=C\c3cn(C)c4ccccc34)C2=O)c1`, the inhibition was -7.3%.
As to `COc1ccc(N2C(=O)/C(=C/c3ccco3)C(=O)NC2=S)cc1`, the inhibition was 44.4% (active).
On to `O=C(COC(=O)Cc1ccccc1)Nc1ccc(F)cc1`, for which the inhibition is -1.48%.
As for `O=C1NCN(c2ccccc2)C12CCN(C(c1cccs1)c1nnnn1C1CCCCC1)CC2` (stereo not given), the figure is 3.05%.
